This is part of a sample that, as a whole, favours compounds with a hit. Of some 79,000 tested, about 15% had one in any assay. Active and inactive are the calls of the source. Rule as the data show it: active = growth inhibition above about 70%; inactive = the rest.

One test in a line: NCI Yeast Anticancer Drug Screen. Data for the cln2 rad14 strain (AID 165).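 Also: 0% = growth equal to vehicle treated cultures.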 The following applies: S. cerevisiae cln2 rad14 strain, at 50.0 µM (retest, dose inferred, filed as 5.0), stronger effect = higher value. Put shortly:
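Readout is yeast growth inhibition versus vehicle-treated controls, using a strain with cln2 and rad14 alterations exposed to compound.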
Turning to `CCOC(=O)CNC(=O)C1C2c3ccccc3C(c3ccccc32)C1C(=O)O` (stereo not given), the growth inhibition was 25% (inactive).

On to `O=[N+]([O-])c1ccc(NP(=S)(Nc2ccc([N+](=O)[O-])cc2)c2ccccc2)cc1`, for which the growth inhibition was 88% (active).

With `O=P(c1ccccc1)(c1ccccc1)c1ccccc1.[Cl][Sn]([c]1ccccc1)([c]1ccccc1)[c]1ccccc1`, the growth inhibition was 98% (active).

With `CC(C)(C)OOC(=O)/C=C\C(=O)OOC(C)(C)C`, the growth inhibition is -8% (inactive).

`Cc1cc2c(cc1O)C(C)(C)CCC2(C)C`: the growth inhibition is 90% (active).

With `N#CC(C#N)=Cc1ccc(Cl)o1`, the growth inhibition was 26% (inactive).

Regarding `COc1c(Br)cc(/C=C/[N+](=O)[O-])cc1Br`, the growth inhibition is 97% (active).

With `[O]=[Sb]([OH])([OH])[c]1ccc(NC2OC(CO)C(O)C(O)C2O)cc1` (stereo not given), the growth inhibition was -12% (inactive).

As to `NC(=S)C1=C(N)Oc2c(c(=O)oc3ccccc23)C1c1ccc(Br)cc1` (stereo not given), the growth inhibition was 85% (active).

With `COS(=O)(=O)c1ccccc1`, the growth inhibition is -4% (inactive).

For the compound `O=[N+]([O-])c1cc[n+]([O-])c2ccccc12`, the growth inhibition is 100% (active).

In the case of `O=C(c1ccccc1)c1c(CC(O)c2cccnc2)n(C(=O)c2ccccc2)c2ccccc12` (stereo not given), the growth inhibition was 96% (active).

In the case of `Nc1nc2ncnc(N)c2nc1-c1ccc(N(CCCl)CCCl)cc1`, the growth inhibition is 18% (inactive).

As to `O=C1c2ccccc2CCC1Br` (stereo not given), the growth inhibition was 99% (active).

For `CC1CCCC[N-]1.CC1CCCC[N-]1.N#C[S-].N#C[S-].[Cd]` (stereo not given), the growth inhibition is 69% (inactive).

On to `CCOP(=O)(OCC)/C(C#N)=C/c1ccc(Br)cc1`, for which the growth inhibition was 96% (active).

Consider `CN(CCCl)Cc1ccc(OCc2ccccc2)c(OCc2ccccc2)c1`, for which the growth inhibition is 98% (active).

Turning to `O=C(O)c1cccc2cccc(C(=O)O)c12.[Hg]`, the growth inhibition is 99% (active).

Take `S=c1[nH]c2ccccc2s1.[Pb]`: the growth inhibition is -11% (inactive).

On to `COc1ccc([As](O[As](c2ccc(OC)cc2)c2ccc(OC)cc2)c2ccc(OC)cc2)cc1`, for which the growth inhibition was 99% (active).

For `CC1=C/C(=C2/N=C(N(C)C)SS2)C(C)=N1`, the growth inhibition was 48% (inactive).

As to `CN1C2CCC1c1c([nH]c3ccccc13)C2` (stereo not given), the growth inhibition was -3% (inactive).

Take `C[CH2][Sn]([Br])([CH2]C)[c]1ccccc1CN(C)C`: the growth inhibition is 53% (inactive).

On to `O=C(CCl)Nc1ccc(Cl)cc1`, for which the growth inhibition is 16% (inactive).

`ClC1CCCCC1[Se](Cl)(Cl)C1CCCCC1Cl` (stereo not given): the growth inhibition was 99% (active).

`Cc1cc(C(C)(C)c2ccc(O)c(C)c2)ccc1O`: the growth inhibition was 98% (active).

Take `O=[N+]([O-])O.[In]`: the growth inhibition is 22% (inactive).

`[pH]1p2[pH]p3p1p3[pH]2.c1cc[c]([Ge]([c]2ccccc2)[c]2ccccc2)cc1.c1cc[c]([Ge]([c]2ccccc2)[c]2ccccc2)cc1.c1cc[c]([Ge]([c]2ccccc2)[c]2ccccc2)cc1`: the growth inhibition is 44% (inactive).

Take `C1=CC2CCC[N-]C2N1.C1=CC2CCC[N-]C2N1.[I][Pt+2][I]` (stereo not given): the growth inhibition was 99% (active).

With `O=[N+]([O-])/C=C/c1cccc(F)c1`, the growth inhibition is 99% (active).

Turning to `O=[N+]([O-])c1ccc(CS(=O)(=O)C(Cl)(Cl)Cl)o1`, the growth inhibition is 99% (active).

Regarding `CC(=O)[O][Hg][c]1ccc(N)[c]([Hg][O]C(C)=O)c1`, the growth inhibition is 98% (active).

Consider `CNP(=O)(Oc1cc(Cl)c(Cl)cc1Cl)N1CCN(c2ccccc2)CC1` (stereo not given), for which the growth inhibition is 53% (inactive).

Regarding `Cc1ccc2c(c1)N(CCN(CCCl)CCCl)c1c(ccc3ccccc13)S2`, the growth inhibition was 79% (active).

Take `CC1(C(=O)O)CCCC2(C)c3cc(O)ccc3CCC12` (stereo not given): the growth inhibition is 89% (active).

On to `C#CC(O)(CC)CC`, for which the growth inhibition is -5% (inactive).

For the compound `CC1CC[N-]C(C)C1.CN(C)C=O.[Cl][Pt][Cl]` (stereo not given), the growth inhibition is 100% (active).

For `CN1CCN(c2ccc3nc(-c4ccc5nc(-c6ccc(N(C)CCCl)cc6)[nH]c5c4)[nH]c3c2)CC1`, the growth inhibition is 99% (active).

As to `CC(=O)NNc1ccccc1`, the growth inhibition is 65% (inactive).

For the compound `CC(C)[S-].CC(C)[S-].[Pt+2].c1ccc([PH+](c2ccccc2)c2ccccc2)cc1.c1ccc([PH+](c2ccccc2)c2ccccc2)cc1`, the growth inhibition is 96% (active).

Still in this test, the particulars now being: S. cerevisiae cln2 rad14 strain, at 50.0 µM, stronger effect = higher value.
For the compound `CCOC(=O)CNC(=O)C1C2c3ccccc3C(c3ccccc32)C1C(=O)O` (stereo not given), the growth inhibition is 95.9% (active).

For the compound `O=[N+]([O-])c1ccc(NP(=S)(Nc2ccc([N+](=O)[O-])cc2)c2ccccc2)cc1`, the growth inhibition was 90.8% (active).

In the case of `O=P(c1ccccc1)(c1ccccc1)c1ccccc1.[Cl][Sn]([c]1ccccc1)([c]1ccccc1)[c]1ccccc1`, the growth inhibition was 99.1% (active).

Consider `CC(C)(C)OOC(=O)/C=C\C(=O)OOC(C)(C)C`, for which the growth inhibition was 75.3% (active).

On to `Cc1cc2c(cc1O)C(C)(C)CCC2(C)C`, for which the growth inhibition is 52.8% (inactive).

Regarding `N#CC(C#N)=Cc1ccc(Cl)o1`, the growth inhibition is 42.4% (inactive).

For `COc1c(Br)cc(/C=C/[N+](=O)[O-])cc1Br`, the growth inhibition is 90.5% (active).

On to `[O]=[Sb]([OH])([OH])[c]1ccc(NC2OC(CO)C(O)C(O)C2O)cc1` (stereo not given), for which the growth inhibition was -0.2% (inactive).

Regarding `NC(=S)C1=C(N)Oc2c(c(=O)oc3ccccc23)C1c1ccc(Br)cc1` (stereo not given), the growth inhibition is 21.4% (inactive).

In the case of `COS(=O)(=O)c1ccccc1`, the growth inhibition is -16.8% (inactive).

For `O=[N+]([O-])c1cc[n+]([O-])c2ccccc12`, the growth inhibition is 99.3% (active).

As for `O=C(c1ccccc1)c1c(CC(O)c2cccnc2)n(C(=O)c2ccccc2)c2ccccc12` (stereo not given), the growth inhibition is 56.5% (inactive).

In the case of `Nc1nc2ncnc(N)c2nc1-c1ccc(N(CCCl)CCCl)cc1`, the growth inhibition was 16.4% (inactive).

As for `O=C1c2ccccc2CCC1Br` (stereo not given), the growth inhibition is 98.6% (active).

For `CC1CCCC[N-]1.CC1CCCC[N-]1.N#C[S-].N#C[S-].[Cd]` (stereo not given), the growth inhibition was 58% (inactive).

As to `CCOP(=O)(OCC)/C(C#N)=C/c1ccc(Br)cc1`, the growth inhibition was 91.6% (active).

For the compound `CN(CCCl)Cc1ccc(OCc2ccccc2)c(OCc2ccccc2)c1`, the growth inhibition is 98.1% (active).

In the case of `O=C(O)c1cccc2cccc(C(=O)O)c12.[Hg]`, the growth inhibition is 98.5% (active).

Regarding `S=c1[nH]c2ccccc2s1.[Pb]`, the growth inhibition is 64.2% (inactive).

Regarding `COc1ccc([As](O[As](c2ccc(OC)cc2)c2ccc(OC)cc2)c2ccc(OC)cc2)cc1`, the growth inhibition was 99.4% (active).

With `CC1=C/C(=C2/N=C(N(C)C)SS2)C(C)=N1`, the growth inhibition was 15.4% (inactive).

On to `CN1C2CCC1c1c([nH]c3ccccc13)C2` (stereo not given), for which the growth inhibition is 42% (inactive).

Take `C[CH2][Sn]([Br])([CH2]C)[c]1ccccc1CN(C)C`: the growth inhibition was 71.2% (active).

As for `O=C(CCl)Nc1ccc(Cl)cc1`, the growth inhibition was 40.9% (inactive).

`ClC1CCCCC1[Se](Cl)(Cl)C1CCCCC1Cl` (stereo not given): the growth inhibition was 97.9% (active).

As for `Cc1cc(C(C)(C)c2ccc(O)c(C)c2)ccc1O`, the growth inhibition was 97.6% (active).

For `O=[N+]([O-])O.[In]`, the growth inhibition is -24.1% (inactive).

In the case of `[pH]1p2[pH]p3p1p3[pH]2.c1cc[c]([Ge]([c]2ccccc2)[c]2ccccc2)cc1.c1cc[c]([Ge]([c]2ccccc2)[c]2ccccc2)cc1.c1cc[c]([Ge]([c]2ccccc2)[c]2ccccc2)cc1`, the growth inhibition is 37.8% (inactive).

With `C1=CC2CCC[N-]C2N1.C1=CC2CCC[N-]C2N1.[I][Pt+2][I]` (stereo not given), the growth inhibition is 98.2% (active).

Regarding `O=[N+]([O-])/C=C/c1cccc(F)c1`, the growth inhibition was 99.3% (active).

As for `O=[N+]([O-])c1ccc(CS(=O)(=O)C(Cl)(Cl)Cl)o1`, the growth inhibition is 94% (active).

For `CC(=O)[O][Hg][c]1ccc(N)[c]([Hg][O]C(C)=O)c1`, the growth inhibition is 98.7% (active).

Turning to `CNP(=O)(Oc1cc(Cl)c(Cl)cc1Cl)N1CCN(c2ccccc2)CC1` (stereo not given), the growth inhibition was 97.8% (active).

For the compound `Cc1ccc2c(c1)N(CCN(CCCl)CCCl)c1c(ccc3ccccc13)S2`, the growth inhibition is 75.4% (active).

Regarding `CC1(C(=O)O)CCCC2(C)c3cc(O)ccc3CCC12` (stereo not given), the growth inhibition is 52.4% (inactive).

With `C#CC(O)(CC)CC`, the growth inhibition was 3.5% (inactive).

Consider `CC1CC[N-]C(C)C1.CN(C)C=O.[Cl][Pt][Cl]` (stereo not given), for which the growth inhibition was 49% (inactive).

With `CN1CCN(c2ccc3nc(-c4ccc5nc(-c6ccc(N(C)CCCl)cc6)[nH]c5c4)[nH]c3c2)CC1`, the growth inhibition is 98.6% (active).

As for `CC(=O)NNc1ccccc1`, the growth inhibition was 40% (inactive).

On to `CC(C)[S-].CC(C)[S-].[Pt+2].c1ccc([PH+](c2ccccc2)c2ccccc2)cc1.c1ccc([PH+](c2ccccc2)c2ccccc2)cc1`, for which the growth inhibition is 55.9% (inactive).

These data come from PubChem BioAssay (NCI).
